PostGolgi ctrl: growth of the yeast control strain, post-Golgi counter-screen | efflux-deficient yeast background strain, growth absorbance A615, 16 h | inhibition, % at 10 µM | actives 5% (n = 98,000)
CYP2C19 activ: activators of human cytochrome P450 2C19. recombinant CYP2C19, luciferin-H EGE luminescence; hits give high values; 0 = fully inhibited enzyme, 1 = untreated enzyme. activation factor at 5 µM. P33261. AID 1025. 96,000 tested, under 10 active;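 active means activation factor of at least 2 at 5 µM in the primary screen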;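 further: 0 = wells with 2.5 mM tranylcypromine and 1 = vehicle-only wells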
Target sequence (P33261 whole entry, looked up): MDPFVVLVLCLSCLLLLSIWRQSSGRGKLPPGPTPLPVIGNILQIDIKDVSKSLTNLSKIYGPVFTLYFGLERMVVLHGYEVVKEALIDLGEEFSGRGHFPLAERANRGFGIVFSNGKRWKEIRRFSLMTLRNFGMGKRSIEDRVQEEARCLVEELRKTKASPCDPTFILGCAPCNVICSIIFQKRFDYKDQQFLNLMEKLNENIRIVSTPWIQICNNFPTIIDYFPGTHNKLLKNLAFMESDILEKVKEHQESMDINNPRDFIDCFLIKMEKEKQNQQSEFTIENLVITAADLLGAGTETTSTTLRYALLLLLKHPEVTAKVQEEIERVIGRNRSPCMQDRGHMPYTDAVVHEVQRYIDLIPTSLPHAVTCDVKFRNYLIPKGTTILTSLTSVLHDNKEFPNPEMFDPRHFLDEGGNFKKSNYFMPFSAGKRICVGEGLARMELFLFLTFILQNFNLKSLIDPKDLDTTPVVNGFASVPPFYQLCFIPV
CYP2C19 inh: inhibitors of human CYP2C19 | P33261 | CYP2C19 Supersomes, luciferin-H EGE luminescence, 30 min | inhibition, % at 5 µM | actives 21% (n = 96,000) | AID 778;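 active means CYP2C19 inhibition above a set limit at 5 µM in the primary screen, cut at about 50% in these data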;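 further: plate controls were negative control wells for no effect and 2.5 mM tranylcypromine positive control for full effect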
CYP2C9 act: increases human cytochrome P450 2C9 activity; P11712; activation factor at 5 µM; AID 1024; actives 1.4% (n = 96,000); recombinant CYP2C9, luciferin-H conversion, luminescence; hits give high values; factor 1 = untreated enzyme, 0 = blocked;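 active means activation factor of 2 or more for CYP2C9 at a 5 µM dose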;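 further: 0 = sulfaphenazole-blocked wells and 1 = vehicle-only wells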
PostGolgi yeast: growth inhibition of a yeast mutant, post-Golgi transport screen. post-Golgi transport phenotypic cell assay. inhibition, % at 10 µM. actives 0.9% (n = 98,000). AID 739;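 further: yeast cells grown in 1536-well plates; yeast grown about 18 h at 30C before absorbance read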
CYP2C9 inhib: inhibitors of human CYP2C9; CYP2C9 Supersomes, luciferin-H conversion, luminescence; inhibition, % at 5 µM; P11712; actives 20% (n = 96,000);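 active means blocking of liver enzyme CYP2C9 beyond about 50% at 5 µM, limit read from the data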
Starred values were filed as active, the others as inactive; · = not tested or not shown. The list is a sample of the results. Unless noted, no stated cut-off is given here; in the data, active means inhibition above about 30%; inactive means the rest.

SMILES	PostGolgi ctrl	CYP2C19 activ	CYP2C19 inh	CYP2C9 act	PostGolgi yeast	CYP2C9 inhib
CCOC(=O)C1CCCN(C(=O)c2cc(Nc3ccc(OC)c(OC)c3)nc3ccccc23)C1 (centres undefined)	-4	0.5	48	0.3	-7	75*
Cc1cc(COc2ccccc2O)on1	-6	1	3	1.1	-4	-9
CC(=O)Nc1ccc(S(=O)(=O)c2c(N)n(CCN3CCOCC3)c3nc4ccccc4nc23)cc1	-1	1.1	-7	0.8	-1	23
Cc1c(N=C2C(=O)Nc3ccccc32)c(=O)n(-c2ccccc2)n1C	24	1	-2	1.1	-4	-11
O=C(c1cc(-c2ccco2)on1)N1CCN(C(c2ccccc2)c2ccccc2)CC1	12	0.9	6	0.6	-1	44
Cn1cnnc1SC1CCCCC1NS(=O)(=O)c1ccccc1 (centres undefined)	6	0.8	18	0.9	-2	14
COC(=O)CSc1ncnc2c1sc1nc(N3CCOCC3)c3c(c12)CCCC3	-3	0.9	13	0.7	3	31
O=C(COC(=O)c1ccccn1)NC12CC3CC(CC(C3)C1)C2	6	0.2	80*	0.8	1	22
c1ccc(-c2ccc(-c3nc(-c4cccnc4)no3)cc2)cc1	-8	0.9	14	0.9	2	6
CCC(=O)N1CCc2cc(S(=O)(=O)NCCN3CCCCC3CC)ccc21 (centres undefined)	-4	1	0	1.2	3	-17
CCOC(=O)C1=C(C)OC(N)=C(C#N)C1c1c(C)nn(-c2ccc(C)cc2)c1Cl (centres undefined)	21	0	100*	0	-9	97*
CC(NC(=O)Cn1cc(C(=O)C2CC2)c2ccccc21)c1ccccc1 (centres undefined)	0	0.4	59*	0.7	-2	30
O=C1C2C(c3ccccc3)C=CC(c3ccccc3)C2C(=O)N1c1ccncc1 (centres undefined)	34*	0	97*	0.2	-5	82*
CC1(C)Cc2c(c(N3CCOCC3)nc3sc4c(N5CCOCC5)nnnc4c23)CS1	2	0.8	20	0.2	-1	78*
CN(C)c1ccc(C(=O)Nc2cc(C(F)(F)F)ccc2-n2cncn2)cc1	5	1.1	-7	1	-2	-4
CN(C(=O)CSc1ccccc1C(=O)O)C1CCCCC1	21	1.1	-10	1.1	24	-7
c1coc(-c2nn3c(Cn4nnc5ccccc54)nnc3s2)c1	9	0.2	76*	0.5	0	45
O=C(CC(c1ccc(F)cc1)c1ccco1)N1CCCC1 (centres undefined)	15	0.2	78*	0.8	5	17
COCCN1C(=O)c2oc3ccccc3c(=O)c2C1c1ccc(O)c(OC)c1 (centres undefined)	6	0.7	30	0.8	-1	21
Cc1onc(-c2c(F)cccc2Cl)c1C(=O)Nc1nc2ccccc2[nH]1	10	0.4	57*	0.1	1	93*
CCn1c(SCC(=O)Nc2ccc3c(c2)OCCO3)nnc1-c1ccccn1	-1	0.6	36	0.5	-7	48
O=C(CSc1nnnn1-c1ccccc1Cl)Nc1ccc2c(c1)OCCO2	-1	1	-3	1.1	-12	-13
CC(C)=C(C#N)c1nc2ccccc2s1	9	0.4	56*	1	-3	0
Cc1ccc(-c2csc(NC(=O)c3cccc([N+](=O)[O-])c3)n2)cc1	19	1.1	-8	1.1	-4	-10
COC(=O)c1cc(Br)c(=O)n(-c2ccccc2OC)c1	11	0.9	14	1.2	15	-22
SMILES	PostGolgi ctrl	CYP2C19 activ	CYP2C19 inh	CYP2C9 act	PostGolgi yeast	CYP2C9 inhib
CCc1nnc(NC(=O)C2CCCN2C(=O)NC2CCCCC2)s1 (centres undefined)	-10	1	-2	0.9	4	6
COc1cccc(/C(O)=C2/C(=O)C(=O)N(CCCN(C)C)C2c2cccc(Cl)c2)c1 (centres undefined)	·	1.3	-27	1.2	·	-17
Cc1cccc(CN2CCCC(C(=O)N3CCc4ccccc4C3)C2)c1 (centres undefined)	-1	0.4	64*	0.9	-1	14
COc1ccccc1-c1nnc(NC(C)=O)s1	10	1.1	-7	2.1*	7	-110
COc1ccc(S(=O)(=O)Nc2ccc(C)cc2)cc1N(C)S(=O)(=O)c1ccc(Cl)cc1	4	0.3	71*	0.4	3	62*
Nn1c(SC/C=C/c2ccccc2)nnc1-c1ccccn1	7	0.4	61*	0.7	14	27
Cc1ccc(S(=O)(=O)N2CCN(C(=O)N(C)C)CC2)cc1C	0	0.4	56*	1.7	-11	-68
CSc1nc2n(n1)C(c1ccccn1)C1=C(CC(C)(C)CC1=O)N2 (centres undefined)	-2	1	-1	1.1	-6	-6
CC(C)OC(=O)c1cn(-c2ccccc2)nc1-c1ccc2c(c1)OCCO2	11	0.8	20	0.8	-7	19
COC(=O)c1ccc(CSc2nnnn2C)o1	3	0.7	29	0.9	-1	7
CC1(C)Cc2ccccc2C2CC(O)C(=O)N21 (centres undefined)	3	1.1	-6	1.1	-7	-9
Cc1ccc(NCc2nnc(SCC(=O)c3ccccc3)n2Cc2ccco2)c(C)c1	19	0.2	84*	0.2	-11	81*
Cc1ccc(NC(=O)CN(C)C(=O)CSc2nc3ccccc3o2)cc1	10	0.8	22	0.7	2	32
Cc1cc(Nc2cc(C(=O)O)ccc2C)n2ncnc2n1	15	1	-2	1	-6	1
NS(=O)(=O)c1ccc(CCNC(=O)Nc2ccc(Cl)c(Cl)c2)cc1	1	0.7	34	0.7	-5	34
Cc1ccc(CNC(=O)CSc2nc3ccccc3c(=O)n2CCCO)cc1	-1	0.4	62*	0.1	-8	87*
Cc1nc2sc(C(c3cccs3)N3CCC(C(N)=O)CC3)c(O)n2n1 (centres undefined)	-1	1.1	-8	0.7	2	26
Cc1cccc(Cn2ncc(Cl)c(Cl)c2=O)c1	3	0.9	10	1.1	9	-7
CC1(C)NC(=O)N(CC(O)COc2ccc(N3C(=O)c4ccccc4C3=O)cc2)C1=O (centres undefined)	10	1.1	-9	1	5	-1
Cc1cc2c(c(=O)o1)C(Cc1ccccc1)C(C#N)=C(N)O2 (centres undefined)	9	0.1	86*	0.4	0	63*
CCCCNC(=O)c1sc2nc(C)cc(COC)c2c1-n1cccc1	16	0.6	36	0.6	4	44
c1ccc(C[n+]2csc3ccccc32)cc1	1	0.6	41	0.4	25	55*

Compound activity: PubChem, several laboratories
